Screening data as filed in PubChem BioAssay.
GRK2 aptamer HTS: compounds blocking aptamer binding on GRK2 – biochemical, human GRK2, bead flow cytometry, HTS, primary screen. inhibition of aptamer binding, % at 10 µM. AID 488847, 2010. FAM-aptamer displacement from GRK2. Beta-adrenergic receptor kinase 1 (Homo sapiens), P25098. 330,000 compounds, 0.59% hits;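 active = inhibition of aptamer binding above 40%, roughly 3 SD of noise, on plates passing a quality check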;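 also: median bead fluorescence of bound FAM aptamer so fluorescent compounds give negative values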
Target sequence (P25098 whole entry, looked up): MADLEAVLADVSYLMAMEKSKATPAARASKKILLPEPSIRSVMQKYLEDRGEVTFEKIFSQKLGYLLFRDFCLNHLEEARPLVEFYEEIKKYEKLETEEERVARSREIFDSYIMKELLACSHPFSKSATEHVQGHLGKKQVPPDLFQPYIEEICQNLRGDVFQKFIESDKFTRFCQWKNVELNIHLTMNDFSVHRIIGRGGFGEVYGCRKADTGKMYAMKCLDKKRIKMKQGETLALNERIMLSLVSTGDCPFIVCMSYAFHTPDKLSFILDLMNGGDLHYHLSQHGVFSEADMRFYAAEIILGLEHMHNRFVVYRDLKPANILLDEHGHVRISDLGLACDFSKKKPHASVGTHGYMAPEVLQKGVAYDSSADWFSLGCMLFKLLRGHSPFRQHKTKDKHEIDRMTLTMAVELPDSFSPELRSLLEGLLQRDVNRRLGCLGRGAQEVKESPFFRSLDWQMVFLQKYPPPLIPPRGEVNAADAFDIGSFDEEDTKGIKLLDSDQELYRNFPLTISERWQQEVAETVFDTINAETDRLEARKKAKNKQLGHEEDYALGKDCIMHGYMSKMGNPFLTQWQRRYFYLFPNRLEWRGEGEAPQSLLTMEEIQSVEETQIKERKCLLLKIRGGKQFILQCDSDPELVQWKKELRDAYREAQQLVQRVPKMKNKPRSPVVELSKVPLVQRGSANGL
HDAC3 inh: HDAC3 deacetylase inhibitors, primary screen, biochemical, fluorescence, cell-free homogeneous. recombinant HDAC3, fluorogenic peptide/trypsin coupled. inhibition, % at 8.3 µM. 320,000 compounds, 0.15% hits. AID 2718, 2010; in the data active = inhibition above about 26%, passing the limit was not always enough
Cardio protect: cardioprotection against H2O2-induced cell death, primary screen, uHTS, H9c2 cells, ATPLite luminescence; 360,000 compounds, 0.63% hits; H9c2 cardiomyocytes, H2O2 injury protection, 2 h; protection from H2O2 cell death, % at 20 µM;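 active = compounds giving at least 50% protection of heart cells from peroxide-induced death in the single-dose screen, raw or plate-pattern-corrected value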
Neddylation inh: inhibitors of cullin neddylation, primary screen, biochemical, TR-FRET, uHTS, NAE and Ubc12. NEDD8-conjugating enzyme Ubc12 (Homo sapiens) + NEDD8-activating enzyme E1 regulatory …. inhibition, % at 25 µM. 360,000 compounds, 0.58% hits; in the data active = inhibition above about 36%
A number is an active result; . = inactive; / = no result shown. Hits are enriched below; roughly 1.8% of the tested compounds scored in any of these assays.

SMILES	GRK2 aptamer HTS	HDAC3 inh	Cardio protect	Neddylation inh
CCCCc1c(O)c2ccccc2[nH]c1=O	.	.	.	.
Cc1occc1C(=O)N/N=C/C=C/c1ccccc1	.	.	.	.
O=c1[nH]c(=O)c2nc(-c3ccc(Cl)cc3)cnc2[nH]1	.	.	.	.
O=c1ccc(-c2ccccc2)nn1Cc1ccc(Cl)cc1	.	.	.	.
COc1ccc(Cl)cc1NC(=O)C1CCN(C(=O)Nc2ccccc2)CC1	.	.	.	.
O=C1Nc2cnc(Cl)nc2Nc2ccccc21	/	/	56.2	.
CS/C(=N\S(=O)(=O)c1ccccc1)c1ccccc1	.	.	56	.
O=C(NCc1ccon1)c1ccc(OC2CCN(CCc3ccccc3)CC2)cc1	.	.	.	.
Cc1ccccc1NC(=O)C1C(=O)Nc2ccccc2C(=O)N1Cc1ccccc1 (stereo not drawn)	/	/	/	.
C#CCOCCOCCOCCNc1nc(N2CCN(C(=O)CCCCCCCCCCNC(=O)[C@@H](CCSC)n3cc(CCO)nn3)CC2)nc(N2CCN(C(=O)CCCCCCCCCCNC(=O)[C@H](CCCN=C(N)N)n3cc(C[C@@H](C)CC)nn3)CC2)n1	.	69.2	.	.
c1ccc(-c2oc3ncnc(NCCCn4ccnc4)c3c2-c2ccccc2)cc1	.	.	.	/
CCn1cc(C(=O)O)c(=O)c2cc(F)c(N3CCN(C(=S)NC(=O)c4ccccc4F)CC3)cc21	.	.	.	.
O=C(NC1CC(=O)c2sccc21)c1ccc(Cl)cc1Cl (stereo not drawn)	.	.	.	.
COc1ccc(C(=O)NCC(=O)N/N=C/c2ccc(C)o2)cc1OC	.	56	.	.
COc1ccc(Br)cc1/C=C/c1ccc2cccc(O)c2n1	.	.	.	.
Cc1cc(C)n2nc(C(=O)NCc3ccco3)cc2n1	.	.	.	51
O=C(O)c1ccc2c3c(cccc13)C(=O)N(c1ccccc1)C2=O	.	.	.	.
O=c1ccc2cc3c4c(c2o1)CCCN4CCC3	.	.	.	50
O=C(Oc1ccc2ccc(=O)oc2c1)c1cccs1	.	30	.	/
Cc1ccc(-c2nc3ccc(Cl)cn3c2Cc2cccc(F)c2)cc1	/	/	.	.
CSc1nc2ccc(Nc3nc(N4CCOCC4)nc(N4CCOCC4)n3)cc2s1	.	.	69.5	.
Cc1ccsc1C(=O)OCc1cc(=O)n2ccsc2n1	.	.	.	.
Cc1ccc(-c2nn3c(C)nnc3c3ccccc23)cc1S(=O)(=O)NC(C)c1ccccc1 (stereo not drawn)	.	.	91	.
CC(C)(C)c1ccc(C(=O)CSc2nc3ccccc3c(=O)[nH]2)cc1	.	.	.	.
Cc1nn(Cc2ccc(C(=O)N3CCN(C(=O)c4ccco4)CC3)o2)c(C)c1[N+](=O)[O-]	.	.	54	.
SMILES	GRK2 aptamer HTS	HDAC3 inh	Cardio protect	Neddylation inh
CN1Cc2c(N3CCOCC3)nc3sc(C(=O)c4ccc(Br)cc4)c(N)c3c2CC1(C)C	.	.	.	41
Cn1c(=O)c2c(nc(SCC(=O)NCc3ccc4c(c3)OCO4)n2Cc2ccc(F)cc2)n(C)c1=O	.	.	.	.
c1ccc(CN2CCN(CCCNc3ccc4nnc(-c5ccccc5)n4n3)CC2)cc1	.	.	79	.
COc1ccc(C2(CNC(=O)/C=C\c3ccco3)CCCC2)cc1OC	48	.	.	.
Cc1cc(C(=O)N/N=C/c2ccc(OC(=O)c3ccccc3Br)cc2)n[nH]1	.	.	.	.
COc1ccc(/C=C2\CCCC3C2=NN(C(=O)CSc2ncn[nH]2)C3c2ccc(OC)cc2)cc1 (stereo not drawn)	.	.	.	44.1
COc1cccc(/C=N/Nc2ncnc3scc(-c4ccccc4)c23)c1OC	.	.	60.0	.
COc1cccc(C(=O)Nc2cc(C)c3c(=O)oc4ccccc4c3n2)c1	.	.	90.4	.
Cc1ccc(SCc2c(C(=O)N/N=C/c3ccccc3)nnn2-c2nonc2N)cc1	.	.	.	.
COC(=O)c1ccc(Oc2ccc3nnc(C)n3n2)cc1	.	.	.	.
CCCCn1c(N)c(Br)c(=O)[nH]c1=O	.	.	55	.
Cc1csc2nc(COC(=O)CNC(=O)c3ccc(Cl)cc3)cc(=O)n12	.	.	.	.
COc1ccc(-c2nnc(-c3cc(OC)c(OC)c(OC)c3)o2)cc1OC	.	.	58	/
CC(=O)Oc1ccc(N(C(C)=O)S(=O)(=O)c2cccs2)cc1	.	.	.	.
CC(C)(C)c1ccc(-c2nc(O)c(CC(=O)O)s2)cc1	51	.	/	/
Cc1cn([C@@H](CCCCNC(=O)OC(C)(C)C)C(=O)NCCCCCCCCCCC(=O)N2CCN(C(=O)OC(C)(C)C)CC2)nn1	.	.	.	.
O=C(COc1ccc([N+](=O)[O-])cc1)Nc1nc(-c2ccccn2)cs1	.	.	71	.
S=C(Nc1ccc2nsnc2c1)NC1CCCCC1	.	.	.	.
C/C(=N\NC(=O)CN(c1ccccc1)S(C)(=O)=O)c1ccccc1O	.	.	59	.
O=Cc1c(NCc2cccc(F)c2)c2ccccc2[nH]c1=O	.	.	.	.
Cc1ccc(-c2nn(-c3ccccc3)cc2C2CC(c3ccccc3)=NN2C(=O)CCC(=O)O)cc1 (stereo not drawn)	.	.	.	.
CCn1c(C)nc2cc(C(=O)NNC(=O)CN(C)S(=O)(=O)c3ccc(NC(C)=O)cc3)ccc21	100	.	.	.
O=c1[nH]cc(CCc2ccccc2)c(=O)[nH]1	/	/	.	.
CC(C)OC(=O)c1c(NC(=O)C2CC=CCC2C(=O)O)sc2c1CCCCC2 (stereo not drawn)	.	.	.	.
COc1cc(/C=N/NC(=O)C(=O)/C=C2\NC3(CCCC3)Cc3ccccc32)ccc1O	.	.	.	.
SMILES	GRK2 aptamer HTS	HDAC3 inh	Cardio protect	Neddylation inh
Cc1ccc(S(=O)(=O)n2nc(OC(=O)c3ccco3)cc2N)cc1	.	58	.	.
CC(C)=NNc1cnnc2ccc([N+](=O)[O-])cc12	/	/	55.8	.
COCCCNC(=S)N/N=C/c1cccc(OC)c1O	.	.	.	38
O=c1c2ccccc2nc(SCc2cn3ccsc3n2)n1-c1ccccc1	.	.	.	.
CCC(C)(C)c1ccc(OCCCC[n+]2cccc(C)c2C)c(C(C)(C)CC)c1	/	.	.	.
O=c1[nH]ccc2c(O)cccc12	.	.	90	.
COc1ccc(Oc2ccc(N/C=C/C(=O)C(C)(C)C)cc2)cc1	.	.	.	.
CCc1nn(CC(=O)Nc2cc(C)ccc2C)c(=N)s1	.	.	.	.
CCC(C)(C)c1ccc(OCCCC[n+]2ccc(C)cc2)c(C(C)(C)CC)c1	.	34	/	/
CCO[C@@H]1OC(C(=O)O)=C[C@H](c2ccc(Br)cc2)[C@H]1CCCO	.	41	.	.
